Measurements taken from PubChem BioAssay AID1508601 (ICCB-Longwood Screening Facility, Harvard Medical School, 2020).
The campaign covered roughly 5,700 compounds. About 85 (1%) were called active. No stated cut-off is given here; in the data, active means p53-positive nuclei above about 36% (passing the limit was not always enough); inactive means the rest. The entries come from a sample that favours actives as a whole.

Key:
[1] = nuclear p53 accumulation, HPV+ cells – imaging, p53-positive nuclei imaging, 24 h, 48 h (AID 1508601); conditions: 24/48 h
[2] = target: Cellular tumor antigen p53 (Homo sapiens) (UniProt P04637); assay: as above; conditions: 24/48 h, stronger effect = higher value
Chain of Cellular tumor antigen p53 (Homo sapiens) (P04637 whole entry, looked up): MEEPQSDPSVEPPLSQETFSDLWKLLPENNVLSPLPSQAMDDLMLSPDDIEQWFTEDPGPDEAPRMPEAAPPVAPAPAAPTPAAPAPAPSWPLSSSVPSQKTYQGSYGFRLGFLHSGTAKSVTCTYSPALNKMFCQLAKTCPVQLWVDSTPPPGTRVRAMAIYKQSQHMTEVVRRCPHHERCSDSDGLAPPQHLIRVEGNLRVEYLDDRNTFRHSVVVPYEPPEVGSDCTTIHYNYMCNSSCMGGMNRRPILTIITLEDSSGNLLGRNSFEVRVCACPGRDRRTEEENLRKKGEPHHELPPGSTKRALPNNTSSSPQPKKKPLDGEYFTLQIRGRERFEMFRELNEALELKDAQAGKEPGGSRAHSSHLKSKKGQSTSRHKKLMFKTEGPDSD

[3] = measured here: cell number at 24 h, Library stock concentration: 3.33 mM
[4] = measured here: cell number at 48 h, Library stock concentration: 3.33 mM
[5] = Library stock concentration: 3.33 mM
[6] = measured here: p53 positive nuclei at 24 h, Library stock concentration: 3.33 mM
[7] = measured here: cell number at 24 h, Library stock concentration: 80 uM
[8] = measured here: cell number at 24 h, Library stock concentration: 400 uM
[9] = measured here: cell number at 24 h, Library stock concentration: 2 mM
[10] = measured here: cell number at 24 h, Library stock concentration: 10 mM
[11] = measured here: cell number at 48 h, Library stock concentration: 80 uM
[12] = measured here: cell number at 48 h, Library stock concentration: 400 uM
[13] = measured here: cell number at 48 h, Library stock concentration: 2 mM
[14] = measured here: cell number at 48 h, Library stock concentration: 10 mM
[15] = Library stock concentration: 80 uM
[16] = Library stock concentration: 400 uM
[17] = Library stock concentration: 2 mM
[18] = Library stock concentration: 10 mM
[19] = measured here: p53 positive nuclei at 24 h, Library stock concentration: 80 uM
[20] = measured here: p53 positive nuclei at 24 h, Library stock concentration: 400 uM
[21] = measured here: p53 positive nuclei at 24 h, Library stock concentration: 2 mM
[22] = measured here: p53 positive nuclei at 24 h, Library stock concentration: 10 mM
[23] = measured here: cell number at 24 h, concentration not given here
[24] = measured here: cell number at 48 h, concentration not given here
[25] = measured here: p53 positive nuclei at 24 h, concentration not given here

Cc1cn(C2OC(CO)C(O)C2F)c(=O)[nH]c1=O (configuration not stated)
nuclei count, normalised [1, 3]: 108% | nuclei count, normalised [1, 4]: 103% | p53-positive nuclei, normalised [2, 5]: -0.314% (inactive) | p53-positive nuclei, normalised [2, 6]: -0.356%

COC(=O)N1C(=O)[C@](c2ccccc2)(C2CCCC2)N1C(=O)OC
nuclei count, normalised [1, 7]: 90.3% | nuclei count, normalised [1, 8]: 87.6% | nuclei count, normalised [1, 9]: 93.9% | nuclei count, normalised [1, 10]: 90.1% | nuclei count, normalised [1, 11]: 91.7% | nuclei count, normalised [1, 12]: 93.5% | nuclei count, normalised [1, 13]: 99.5% | nuclei count, normalised [1, 14]: 96.9% | p53-positive nuclei, normalised [2, 15]: -0.0853% (inactive) | p53-positive nuclei, normalised [2, 16]: -0.162% (inactive) | p53-positive nuclei, normalised [2, 17]: 0.00515% (inactive) | p53-positive nuclei, normalised [2, 18]: 0.0597% (inactive) | p53-positive nuclei, normalised [2, 19]: -0.136% | p53-positive nuclei, normalised [2, 20]: -0.136% | p53-positive nuclei, normalised [2, 21]: 0.165% | p53-positive nuclei, normalised [2, 22]: 0.0248%

Cc1cc(C)c(/C=C2\C(=O)Nc3ccccc32)[nH]1
nuclei count, normalised [1, 23]: 96.2% | nuclei count, normalised [1, 24]: 102% | p53-positive nuclei, normalised ([2]; concentration not given here): 0.0559% (inactive) | p53-positive nuclei, normalised [2, 25]: 0.0506%

COc1cc(=C2C=c3ccccc3=N2)[nH]c1=Cc1[nH]c(C)cc1C
nuclei count, normalised [1, 7]: 104% | nuclei count, normalised [1, 8]: 82.2% | nuclei count, normalised [1, 9]: 74.9% | nuclei count, normalised [1, 3]: 71.2% | nuclei count, normalised [1, 10]: 65.9% | nuclei count, normalised [1, 11]: 101% | nuclei count, normalised [1, 12]: 75.4% | nuclei count, normalised [1, 13]: 60.3% | nuclei count, normalised [1, 4]: 61.8% | nuclei count, normalised [1, 14]: 52.6% | p53-positive nuclei, normalised [2, 15]: 0.397% (inactive) | p53-positive nuclei, normalised [2, 16]: 74% (active) | p53-positive nuclei, normalised [2, 17]: 142% (active) | p53-positive nuclei, normalised [2, 5]: 137% (active) | p53-positive nuclei, normalised [2, 18]: 105% (active) | p53-positive nuclei, normalised [2, 19]: 0.165% | p53-positive nuclei, normalised [2, 20]: 72.4% | p53-positive nuclei, normalised [2, 21]: 167% | p53-positive nuclei, normalised [2, 6]: 159% | p53-positive nuclei, normalised [2, 22]: 137%

Cc1cc(C)c(C=C2C(=O)Nc3ccccc32)[nH]1
nuclei count, normalised [1, 3]: 116% | nuclei count, normalised [1, 4]: 119% | p53-positive nuclei, normalised [2, 5]: -0.0521% (inactive) | p53-positive nuclei, normalised [2, 6]: -0.278%

Nc1ccn(C2C=C(CO)C(O)C2O)c(=O)n1 (configuration not stated)
nuclei count, normalised ([1]; measured here: cell number at 24 h, Library stock concentration: 500 nM): 108% | nuclei count, normalised ([1]; measured here: cell number at 24 h, Library stock concentration: 1.5 uM): 117% | nuclei count, normalised ([1]; measured here: cell number at 24 h, Library stock concentration: 4.6 uM): 110% | nuclei count, normalised ([1]; measured here: cell number at 24 h, Library stock concentration: 13.7 uM): 119% | nuclei count, normalised ([1]; measured here: cell number at 24 h, Library stock concentration: 41 uM): 115% | nuclei count, normalised ([1]; measured here: cell number at 24 h, Library stock concentration: 123 uM): 83.8% | nuclei count, normalised ([1]; measured here: cell number at 24 h, Library stock concentration: 370 uM): 70% | nuclei count, normalised ([1]; measured here: cell number at 24 h, Library stock concentration: 1.111 mM): 73.4% | nuclei count, normalised ([1]; measured here: cell number at 24 h, Library stock concentration: 3.333 mM): 65.6% | nuclei count, normalised [1, 10]: 65.3% | nuclei count, normalised ([1]; measured here: cell number at 48 h, Library stock concentration: 500 nM): 109% | nuclei count, normalised ([1]; measured here: cell number at 48 h, Library stock concentration: 1.5 uM): 111% | nuclei count, normalised ([1]; measured here: cell number at 48 h, Library stock concentration: 4.6 uM): 111% | nuclei count, normalised ([1]; measured here: cell number at 48 h, Library stock concentration: 13.7 uM): 117% | nuclei count, normalised ([1]; measured here: cell number at 48 h, Library stock concentration: 41 uM): 105% | nuclei count, normalised ([1]; measured here: cell number at 48 h, Library stock concentration: 123 uM): 67.3% | nuclei count, normalised ([1]; measured here: cell number at 48 h, Library stock concentration: 370 uM): 54.3% | nuclei count, normalised ([1]; measured here: cell number at 48 h, Library stock concentration: 1.111 mM): 57.7% | nuclei count, normalised ([1]; measured here: cell number at 48 h, Library stock concentration: 3.333 mM): 52.7% | nuclei count, normalised [1, 14]: 52% | p53-positive nuclei, normalised ([2]; Library stock concentration: 500 nM): -0.14% (inactive) | p53-positive nuclei, normalised ([2]; Library stock concentration: 1.5 uM): -0.145% (inactive) | p53-positive nuclei, normalised ([2]; Library stock concentration: 4.6 uM): 0.0813% (inactive) | p53-positive nuclei, normalised ([2]; Library stock concentration: 13.7 uM): -0.00208% (inactive) | p53-positive nuclei, normalised ([2]; Library stock concentration: 41 uM): -0.138% (inactive) | p53-positive nuclei, normalised ([2]; Library stock concentration: 123 uM): 0.289% (inactive) | p53-positive nuclei, normalised ([2]; Library stock concentration: 370 uM): -0.0266% (inactive) | p53-positive nuclei, normalised ([2]; Library stock concentration: 1.111 mM): 0.668% (inactive) | p53-positive nuclei, normalised ([2]; Library stock concentration: 3.333 mM): 0.138% (inactive) | p53-positive nuclei, normalised [2, 18]: 0.496% (inactive) | p53-positive nuclei, normalised ([2]; measured here: p53 positive nuclei at 24 h, Library stock concentration: 500 nM): 0.0935% | p53-positive nuclei, normalised ([2]; measured here: p53 positive nuclei at 24 h, Library stock concentration: 1.5 uM): -0.093% | p53-positive nuclei, normalised ([2]; measured here: p53 positive nuclei at 24 h, Library stock concentration: 4.6 uM): -0.13% | p53-positive nuclei, normalised ([2]; measured here: p53 positive nuclei at 24 h, Library stock concentration: 13.7 uM): 0.115% | p53-positive nuclei, normalised ([2]; measured here: p53 positive nuclei at 24 h, Library stock concentration: 41 uM): -0.0784% | p53-positive nuclei, normalised ([2]; measured here: p53 positive nuclei at 24 h, Library stock concentration: 123 uM): 0.089% | p53-positive nuclei, normalised ([2]; measured here: p53 positive nuclei at 24 h, Library stock concentration: 370 uM): 0.146% | p53-positive nuclei, normalised ([2]; measured here: p53 positive nuclei at 24 h, Library stock concentration: 1.111 mM): 0.68% | p53-positive nuclei, normalised ([2]; measured here: p53 positive nuclei at 24 h, Library stock concentration: 3.333 mM): 0.184% | p53-positive nuclei, normalised [2, 22]: 0.519%

CCCCC/C=C\C/C=C\C/C=C\CCCCCCC(=O)OC
nuclei count, normalised [1, 23]: 114% | nuclei count, normalised [1, 24]: 108% | p53-positive nuclei, normalised ([2]; concentration not given here): 0.0353% (inactive) | p53-positive nuclei, normalised [2, 25]: 0.00725%
